Source: PubChem
SENP8 block-1 = blocks human SENP8 cleavage of Nedd8 substrate. Q96LD8. recombinant SENP8, Nedd8 substrate fluorescence. inhibition, % at 20 µM. 360,000 compounds, 0.64% hits. AID 602440; in the data active = inhibition mostly above about 40%, no sharp cut-off; inactive = mostly below about 27%
SENP6 inh = SENP6 protease inhibition; Q9GZR1; Recombinant SENP6 catalytic domain, aminoluciferin luminescence; inhibition, % at 10 µM; 330,000 compounds, 1.8% hits;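 active = inhibition above about 50% at the single tested dose, limit read from the data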
EBI2 antag = blocks human EBI2 receptor beta-arrestin signaling; AID 651636; inhibition, % at 5 µM; 360,000 compounds, 0.81% hits; P32249; EBI2 beta-arrestin recruitment, luminescence, 7a,25-OHC stimulated; in the data active = inhibition above about 38%;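 also: enzyme fragment complementation signal reports receptor beta-arrestin coupling in cells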
Target sequence (P32249 whole entry, looked up, the tested form may be a part): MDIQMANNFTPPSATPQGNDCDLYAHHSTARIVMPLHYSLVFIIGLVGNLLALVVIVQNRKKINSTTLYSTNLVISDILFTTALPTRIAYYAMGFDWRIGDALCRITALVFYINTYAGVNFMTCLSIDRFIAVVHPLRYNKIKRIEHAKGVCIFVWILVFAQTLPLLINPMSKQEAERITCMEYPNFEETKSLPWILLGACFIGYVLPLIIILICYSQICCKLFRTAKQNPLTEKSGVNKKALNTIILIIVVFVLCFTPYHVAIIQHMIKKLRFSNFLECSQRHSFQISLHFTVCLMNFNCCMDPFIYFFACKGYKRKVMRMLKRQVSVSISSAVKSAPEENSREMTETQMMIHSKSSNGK
AHR activator = activators of human aryl hydrocarbon receptor; AHR-responsive luciferase reporter cells, luminescence; P35869; 320,000 compounds, 2.5% hits; activation, % at 5 µM; in the data active = activation above about 47%
SENP8 block-2 = SENP8 protease inhibition. 330,000 compounds, 1.2% hits. purified SENP8, Z-RLRGG-aminoluciferin cleavage, luminescence. inhibition, % at 10 µM. Q96LD8. AID 2540; in the data active = inhibition above about 50%
SENP7 block = inhibitors of human SENP7 protease. Q9BQF6. recombinant SENP7, Z-RLRGG-aminoluciferin luminescence, 40 min. inhibition, % at 5 µM. 330,000 compounds, 1.5% hits. AID 434973;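 active = inhibition above about 50% at the single test dose, limit read from the data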
SENP8 confirm = confirmation of human SENP8 protease inhibitors. shares compounds with SENP7 block. Recombinant SENP8, Z-RLRGG-aminoluciferin luminescence, 60 min. inhibition, % at 12.5 µM. 6,200 compounds, 40% hits. AID 488912;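 active = mean inhibition across replicates above about 50%, limit read from the data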
SENP6 confirm = confirmation of human SENP6 protease inhibitors | shares compounds with SENP7 block | recombinant SENP6, Z-RLRGG-aminoluciferin luminescence | inhibition, % at 12.5 µM | 6,200 compounds, 58% hits | AID 488915
SENP7 confirm = confirmation of human SENP7 protease inhibitors; 6,200 compounds, 69% hits; recombinant SENP7, Z-RLRGG-aminoluciferin luminescence, 40 min; inhibition, % at 12.5 µM; shares compounds with SENP7 block
Casp3 select = inhibits human caspase-3 in SENP selectivity test | shares compounds with SENP7 block | purified caspase-3, Z-DEVD-aminoluciferin luminescence, 60 min | inhibition, % at 12.5 µM | 6,200 compounds, 60% hits;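 active = mean inhibition above about 50%, limit read from the data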
Luc interf = counter-screen for SENP inhibitors: luminescence interference; Pre-incubated SENP8/Z-RLRGG-aminoluciferin, luciferase luminescence interference; 6,200 compounds, 39% hits; inhibition, % at 12.5 µM; AID 488919; shares compounds with SENP7 block;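 active = mean inhibition above about 50% when retested at one dose, limit read from the data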
Of the large screens only hits and unclear results are named; the others gave an inactive call (follow-up assays come after a bar, where shown). An excerpt weighted towards active compounds, which were near 5% of everything screened.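 The calls were made as follows, unless noted: active = mean inhibition above about 50% in the one-dose retest (limit read from the data); inactive = the rest.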

CCOC(=O)c1cc(C)sc1NC(=O)CSC1=NCCS1	none
Cc1nn(C(C)C(=O)Nc2ccc(Cl)cn2)c(C)c1[N+](=O)[O-] (configuration not stated)	SENP7 block 80 | SENP8 confirm inactive | SENP6 confirm inactive | SENP7 confirm inactive | Casp3 select inactive | Luc interf inactive
O/C(=C\c1ccc2ccccc2n1)c1ccncc1	SENP6 inh 97.8, SENP8 block-2 90.4, SENP7 block 96.9 | SENP8 confirm 93.9 | SENP6 confirm 93.8 | SENP7 confirm 101.5 | Casp3 select 96.9 | Luc interf 93.9
CN1CCN(C(=O)c2ccc(-n3cccn3)nc2)CC1	none
Cc1ccc(NC(=O)CN(C)C(=O)c2cc(-c3cccs3)nn2-c2ccccc2)cc1	none
COc1ccc(NC(=S)N(CCO)Cc2cc3c(C)cc(C)cc3[nH]c2=O)cc1	SENP6 inh 89, AHR activator 59 | SENP8 confirm inactive | SENP6 confirm inactive | SENP7 confirm inactive | Casp3 select inactive | Luc interf inactive
COc1cccc2c(Nc3ccccc3C)cc(C)nc12	none
CC(=O)Nc1ccc(NCc2ccc(C)s2)cc1	none
CC(C)c1nc(SCC(=O)Nc2c[nH]c(=O)[nH]c2=O)c2cnn(-c3ccccc3)c2n1	none
COC(=O)c1ccccc1NC(=O)c1sc(Cl)nc1C	none
COc1cc(OC)cc(C(=O)N=c2sc3ccccc3n2C)c1	SENP7 block 51.0 | SENP8 confirm inactive | SENP6 confirm inactive | SENP7 confirm inactive | Casp3 select inactive | Luc interf inactive
O=C(c1ccc(COc2ccc(Cl)cc2)cc1)N1CCCCC1	SENP6 inh 87, SENP8 block-2 63, SENP7 block 75 | SENP8 confirm 81 | SENP6 confirm 78 | SENP7 confirm 91 | Casp3 select 60 | Luc interf 66
CC(C)c1nnc(NC(=O)CC(=O)Nc2ccccc2C(=O)O)s1	SENP6 inh 81, SENP8 block-2 71, SENP7 block 78 | SENP8 confirm 87 | SENP6 confirm 87 | SENP7 confirm 98 | Casp3 select 94 | Luc interf 86
COC(=O)c1ccc2nc(-c3ccc(C)cc3)c(Cc3ccsc3)n2c1	none (no result: SENP6 inh, AHR activator, SENP8 block-2, SENP7 block)
CN(CC(=O)Nc1ccccc1Cl)C(=O)COC(=O)c1ccc(-c2ccc(O)cc2)cc1	none
Cc1ccc(C(=O)Nc2nnn(C)n2)cc1	none
Cc1cc(=O)[nH]c(N=N/C(=N/Nc2ccccc2C)c2ccccc2)n1	none
Cc1ccccc1C(=O)N1CCC(C(=O)N(C)CCOc2ccccc2)CC1	none
COc1cc(/C=C2/C(=O)N(c3cccc(Br)c3)N=C2C)cc(OC)c1O	SENP8 block-1 61.0, SENP7 block 53.6 | SENP8 confirm inactive | SENP6 confirm inactive | SENP7 confirm inactive | Casp3 select inactive | Luc interf inactive
COc1nc(C)ccc1-c1noc(-c2ccco2)n1	SENP6 inh 70, SENP7 block 61 | SENP8 confirm 51 | SENP6 confirm 57 | SENP7 confirm 85 | Casp3 select 69 | Luc interf inactive
C=CCn1c2ccccc2c(=O)c2cc(C#CC[C@@H](C)O)ccc21	SENP6 inh 56.5 | SENP8 confirm 59.0 | SENP6 confirm 59.3 | SENP7 confirm 76.2 | Casp3 select 52.4 | Luc interf inactive
